Experimental data as given in PubChem BioAssay (NCATS).
Records with an inconclusive call do not appear. A call without a number means that no potency is given here. Active and inactive are the calls of the source. Unless noted, calls come from the whole dose curve.

Columns and labels:
[1] = qHTS for Inhibitors of the Functional Ribonucleoprotein Complex (vRNP) of Lassa (LASV) Arenavirus: LASV Primary Screen - GLuc reporter signal (AID 1347082; calls by dose curve; tested in HEK293 reporter line; note: nearly all actives have a fitted effect of over 60% in size)
[2] = qHTS for Inhibitors of the Functional Ribonucleoprotein Complex (vRNP) of Lymphocytic Choriomeningitis Arenaviruses (LCMV): Viability assay - alamar blue signal for LCMV Primary Screen (AID 1347085; calls by dose curve; tested in HEK293 reporter line; note: nearly all actives have a fitted effect of over 80% in size)
[3] = biological target: Nucleoprotein (Lymphocytic choriomeningitis virus (strain Armstrong)) (UniProt P09992); test: qHTS for Inhibitors of the Functional Ribonucleoprotein Complex (vRNP) of Lymphocytic Choriomeningitis Arenaviruses (LCMV): LCMV Primary Screen - GLuc reporter signal (AID 1347086); note: nearly all actives have a fitted effect of over 70% in size
Chain of Nucleoprotein (Lymphocytic choriomeningitis virus (strain Armstrong)) (P09992 whole entry, looked up): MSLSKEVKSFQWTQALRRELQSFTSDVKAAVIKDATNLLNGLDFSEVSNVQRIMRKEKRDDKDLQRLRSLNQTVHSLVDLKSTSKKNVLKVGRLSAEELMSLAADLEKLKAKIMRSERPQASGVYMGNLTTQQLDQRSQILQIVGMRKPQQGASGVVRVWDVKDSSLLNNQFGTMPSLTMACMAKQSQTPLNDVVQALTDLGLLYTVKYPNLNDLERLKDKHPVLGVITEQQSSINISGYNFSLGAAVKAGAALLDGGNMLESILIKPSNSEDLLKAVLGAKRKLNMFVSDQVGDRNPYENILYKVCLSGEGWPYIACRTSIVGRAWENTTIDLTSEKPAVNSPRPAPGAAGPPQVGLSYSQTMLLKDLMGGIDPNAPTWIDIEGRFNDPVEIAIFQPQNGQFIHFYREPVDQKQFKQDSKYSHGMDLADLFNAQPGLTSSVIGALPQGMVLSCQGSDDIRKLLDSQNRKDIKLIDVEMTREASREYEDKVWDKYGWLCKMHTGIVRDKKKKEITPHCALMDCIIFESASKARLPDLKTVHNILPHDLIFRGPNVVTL

[4] = qHTS for Inhibitors of the Functional Ribonucleoprotein Complex (vRNP) of Lassa (LASV) Arenavirus: Viability assay - alamar blue signal for LASV Primary Screen (AID 1347083; calls by dose curve; tested in HEK293 reporter line; note: nearly all actives have a fitted effect of over 80% in size)
Potency is the fitted concentration of half-maximal effect.

| SMILES | Potency [1] | Potency [2] | Potency [3] | Potency [4] |
| --- | --- | --- | --- | --- |
| CC(C)Oc1cc(Nc2nc(N[C@@H](C)c3ccc(F)cn3)ncc2Cl)[nH]n1 | inactive | inactive | inactive |  |
| CNc1nccc(-c2cccnc2Oc2cc(C(=O)Nc3cccc(C(F)(F)F)c3)ccc2C)n1 | inactive | inactive | inactive |  |
| Cc1ccc(F)c(NC(=O)Nc2ccc(-c3cccc4[nH]nc(N)c34)cc2)c1 | inactive | inactive | inactive |  |
| CN1CCN(CCOc2cc(OC3CCOCC3)c3c(Nc4c(Cl)ccc5c4OCO5)ncnc3c2)CC1 | inactive |  | inactive |  |
| CC(=O)Nc1sc2c(c1-c1nc3ccccc3s1)CNC2 | inactive |  | 0.0027 µM (active) | 0.0054 µM (active) |
| O=c1cc(N2CCOCC2)oc2c(-c3cccc4c3sc3ccccc34)cccc12 | inactive | inactive | inactive |  |
| COc1cc2nccc(Oc3ccc(NC(=O)Nc4cc(C)on4)c(Cl)c3)c2cc1OC | 34.3 µM (active) | 17.2 µM (active) |  |  |
| CS(=O)(=O)c1ccc(C(=O)Nc2ccc(Cl)c(-c3ccccn3)c2)c(Cl)c1 | inactive | inactive | inactive |  |
| COCCNCCCn1c(C(=O)CF)c(-c2ccc(C)cc2)c2c(N)ncnc21 | inactive | inactive | inactive |  |
| CCN(CC)c1ccc(C(=C2C=CC(=[N+](CC)CC)C=C2)c2cc(S(=O)(=O)O)ccc2S(=O)(=O)[O-])cc1 | inactive |  | inactive |  |
| O=C1C(Cl)=C(NCCN2CCOCC2)C(=O)c2ncccc21 |  |  |  | 34.3 µM (active) |
| O=C(C1CC1)N1CC[C@@H](Cn2c(-c3ccc(-c4ccc5occc5c4)cc3)nc3cnccc32)C1 | inactive | 10.9 µM (active) |  |  |
| O=C(c1cc(Cc2n[nH]c(=O)c3ccccc23)ccc1F)N1CCN(C(=O)C2CC2)CC1 | inactive | inactive | inactive |  |
| Cc1cc(-c2ccc(CC(=O)Nc3ccc(-c4cccnc4)cc3)cc2)ccn1 |  |  |  | 19.3 µM (active) |
| Cc1cccc(-c2[nH]ncc2-c2ccc3ncccc3n2)n1 | inactive | inactive | inactive |  |
| O=S(=O)(N=Cc1c(O)ccc2ccccc12)c1cccs1 | inactive |  | inactive |  |
| CC(C)C[C@H](NC(=O)CNC(=O)c1cc(Cl)ccc1Cl)B(O)O | 7.69 µM (active) |  | 3.06 µM (active) | 1.53 µM (active) |
| CN1C(=O)c2ccccc2C1=O | inactive | inactive | inactive |  |
| Cc1ccnc(NS(=O)(=O)c2ccc(NC(=O)Nc3ccc(S(=O)(=O)Nc4nccc(C)n4)cc3)cc2)n1 | inactive | 0.685 µM (active) |  |  |
| Cc1cnc(Nc2ccc(OCCN3CCCC3)cc2)nc1Nc1cccc(S(=O)(=O)NC(C)(C)C)c1 | inactive | inactive | inactive |  |
| CCCS(=O)(=O)Nc1ccc(F)c(C(=O)c2c[nH]c3ncc(Cl)cc23)c1F |  | 2.73 µM (active) |  | 12.2 µM (active) |
| O=C(c1ccc(Nc2nccc(-c3cc4ccccc4s3)n2)cc1)N1CCC(N2CCCC2)CC1 |  |  |  | 21.7 µM (active) |
| Cc1nc(N)sc1-c1ccnc(Nc2ccc(N3CCOCC3)cc2)n1 |  | 13.7 µM (active) | inactive | 7.69 µM (active) |
| COc1cccc2cc(-c3nc(C4CCC(C(=O)O)CC4)n4ncnc(N)c34)[nH]c12 (stereo unspecified) |  | 1.72 µM (active) | 3.06 µM (active) | 0.611 µM (active) |
| CC(C)c1ccc(Cn2ccc3c4c(N)nc(NC5CC5)nc4ccc32)cc1 |  | 7.69 µM (active) |  | 7.69 µM (active) |
| CC(C)(C)OC(=O)Nc1ccc(-c2cc(C(=O)NCCCCCCC(=O)NO)no2)cc1 |  | 19.3 µM (active) |  | 17.2 µM (active) |
| C[C@]1(CO)CN(c2cc(C(=O)Nc3ccc4c(c3)-c3c(c(C(N)=O)nn3-c3ccc(F)cc3)CC4)c(Cl)cn2)C[C@@]1(C)CO |  | 1.37 µM (active) |  | 1.72 µM (active) |
| CCOc1cc(C(=O)Nc2ccc(Cl)c(-c3nc4ccccc4[nH]3)c2)cc(OCC)c1OCC |  |  |  | 17.2 µM (active) |
